In PubChem BioAssay (NCATS) one finds Potency and activity, negative = cell killing data, which are given here for 14 molecules.

Several values for one entry are separate records, joined by “and”; a condition that tells them apart may be missing. Equal values may be shown once. Records with an inconclusive call do not appear. A number with no mark means an inactive call. Activity calls are given as the source filed them. The call rests on the fitted dose curve; in most records, active means well fitted curve in the direction sought with a large enough effect; inconclusive means small, poorly fitted or top-dose-only effect, or another doubt; inactive means no such curve, though single readings can be large; an effect the other way counts as inactive or inconclusive.

One test has as its system HeLa. Nature of the test: Primary qHTS to identify gynecologic anti-cancer compounds using libraries of approved drugs and bioactive compounds (AID 1345084). Further: nearly all actives have a fitted effect of over 55% in size. The conditions noted are these: Gynecologic cancer cell panel viability, ATPlite luminescence, 48 h; series mostly up to 57.5 µM. In a few lines: (§1)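 In this quantitative HTS, cell killing is estimated from loss of ATP-dependent luciferase light. Cells see five compound concentrations over a 48 h exposure.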
(qHTS replaces the single test concentration by a dilution series.)

The next test deals with Hek293T. The description is as above. The following applies: Gynecologic cancer cell panel viability, ATPlite luminescence, 48 h, control line for the selectivity index; series mostly up to 57.5 µM. Put shortly:
as §1
Background: Cellular ATP, detected with luciferase, serves as a proxy for viable cell number.

In a further test the test system is JEG-3. The description is as above. The following applies: Gynecologic cancer cell panel viability, ATPlite luminescence, 48 h; series mostly up to 57.5 µM. In a few lines:
as §1

The next test deals with OV90. The test is described as above. The conditions noted are these: Gynecologic cancer cell panel viability, ATPlite luminescence, 48 h; series mostly up to 57.5 µM. Put shortly: as §1
The subject of a further test is PA-1. The description is as above. The conditions noted are these: Gynecologic cancer cell panel viability, ATPlite luminescence, 48 h; series mostly up to 57.5 µM. Put shortly: as §1
The test system of the next test is SKOV3. The description is as above. The following applies: Gynecologic cancer cell panel viability, ATPlite luminescence, 48 h; series mostly up to 57.5 µM. In a few lines: as §1
Another test relates to Tov-21-G. Described as above. The conditions noted are these: Gynecologic cancer cell panel viability, ATPlite luminescence, 48 h; series mostly up to 57.5 µM. In a few lines:
as §1

A further test deals with Tov112D. The test is described as above. The following applies: Gynecologic cancer cell panel viability, ATPlite luminescence, 48 h; series mostly up to 57.5 µM. Put shortly: as §1
Test [1] is described as follows: Drug repurposing screens with cells derived from glioblastoma tumor samples (AID 1345199). Further: nearly all actives have a fitted effect of over 40% in size. Further: potency means the concentration at half of the fitted maximal effect. The conditions noted are these: GBM patient neurospheres viability, ATP luminescence, 48 h. Put shortly: (§2)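 Four patient lines of CD133+ GBM neurospheres were screened at several concentrations; hits were retested in those lines plus three slower-growing GBM lines, using 48-hour treatment and ATP-based viability.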

The test system of a further test is astro. Described as above. The following applies: viability, ATP luminescence, 48 h; series mostly up to 45.9 µM. Put shortly:
as §2

Setting [2] is: at 20 µM (top of the series), tumour line C.
Where [3] appears, read: at 21.2 µM (top of the series), tumour line B.
The mark [4] stands for this setting: at 21.2 µM (top of the series), tumour line D.
Where [5] appears, read: at 21.3 µM (top of the series), tumour line A.
Where [6] appears, read: at 45.9 µM (top of the series), tumour line B.
Where [7] appears, read: at 45.9 µM (top of the series), tumour line D.
The mark [8] stands for this setting: at 46 µM (top of the series), tumour line A.
[9] abbreviates: at 46.1 µM (top of the series), tumour line C.
On the % scale 0 is the no-effect control and ±100 the full control effect.

Take `CC[C@@H](CO)NCCN[C@@H](CC)CO`: the Potency result with HeLa, in the test on Hek293T, with JEG-3, in the test on OV90, in the test with PA-1 and in the test on SKOV3 was “inactive” each time. In addition, the Potency result in the test on Tov-21-G, with Tov112D and in the test on astro was “inactive” in each case. Also, the activity, negative = cell killing in [1] (setting [2]) was 12.9%; in test [1] (setting [3]) it was 2%; in [1] (setting [4]), -7.59%; in test [1] (setting [5]), -22%.
For `NC(CS)C(=O)O` (stereo not drawn), the Potency entry in the test with HeLa, with Hek293T, with JEG-3, in the test on OV90, with PA-1 and in the test on SKOV3 was “inactive” throughout. The Potency entry with Tov-21-G, in the test on Tov112D and with astro was “inactive” each time. The activity, negative = cell killing in test [1] (setting [6]) is -9.5%; in test [1] (setting [7]), -0.348%; in test [1] (setting [8]), -20.7%; in test [1] (setting [9]), -17%.
For `COc1cccc(OC)c1C(=O)N[C@@H]1C(=O)N2[C@@H]1SC(C)(C)[C@@H]2C(=O)O`, the Potency result with HeLa, in the test with Hek293T, in the test on JEG-3, with OV90, in the test on PA-1 and in the test on SKOV3 was “inactive” in each case. The Potency result in the test on Tov-21-G, with Tov112D and with astro was “inactive” each time. Besides, the activity, negative = cell killing in [1] (setting [6]) is -0.637%; in test [1] (setting [7]), -7.13%; in [1] (setting [8]) it was -15.4%; in test [1] (setting [9]), 14.7%.
Turning to `NCCCC[C@H](N[C@@H](CCc1ccccc1)C(=O)O)C(=O)N1CCC[C@H]1C(=O)O`, the Potency result in the test on HeLa, in the test with Hek293T, with JEG-3, in the test with OV90, in the test with PA-1 and in the test on SKOV3 was “inactive” throughout. Moreover, the Potency entry in the test with Tov-21-G and in the test on Tov112D was “inactive” each time. Besides, the activity, negative = cell killing is 16.9% in test [1] (setting [2]), -0.103% in test [1] (setting [3]), -3.03% in test [1] (setting [4]) and 10.9% in test [1] (setting [5]).
As to `C[C@]12CCC(=O)C=C1CC[C@H]1[C@@H]3CC[C@](O)(C(=O)CO)[C@@]3(C)C[C@H](O)[C@@]12F`, the Potency result in the test on HeLa, in the test on Hek293T, in the test with JEG-3, in the test with OV90, in the test on PA-1 and with SKOV3 was “inactive” in each case. For the same molecule, the Potency result in the test on Tov-21-G, with Tov112D and in the test with astro was “inactive” in each case. Also, the activity, negative = cell killing in [1] (setting [6]) is -5.55% and -2.43%; in [1] (setting [7]), -21.3% and -14.3%; in [1] (setting [8]), -18.5% and -26.2%; in test [1] (setting [9]), -25.3% and 1.15%.
Turning to `Oc1cc(O)c2c(c1)O[C@H](c1ccc(O)c(O)c1)[C@H](O)C2`, the Potency entry in the test on HeLa, in the test on Hek293T, in the test with JEG-3, in the test on OV90, in the test with PA-1 and in the test with SKOV3 was “inactive” in each case. The Potency result in the test with Tov-21-G and in the test with Tov112D was “inactive” in each case. For the same molecule, the activity, negative = cell killing in test [1] (setting [6]) is -5.02%; in test [1] (setting [7]), -9.16%; in [1] (setting [8]), -28.5%; in [1] (setting [9]), -2.43%.
For `CC(C)NC[C@@H](O)COc1cccc2ccccc12`, the Potency entry in the test on HeLa, in the test on Hek293T, with JEG-3, with OV90, in the test on PA-1 and in the test with SKOV3 was “inactive” in each case. For the same molecule, the Potency entry in the test with Tov-21-G, with Tov112D and in the test on astro was “inactive” each time. Besides, the activity, negative = cell killing was -11.2% in test [1] (setting [6]), -22.3% in [1] (setting [7]) and -5.6% in test [1] (setting [9]). Also, the Potency in test [1] (tumour line A) was 28.2 µM (active).
With `O=c1ccc2ccccc2o1`, the Potency entry with HeLa, in the test with Hek293T, in the test on JEG-3, in the test with OV90, with PA-1 and in the test with SKOV3 was “inactive” each time. The Potency entry in the test on Tov-21-G, in the test with Tov112D and in the test on astro was “inactive” each time. Also, the activity, negative = cell killing in test [1] (setting [6]) is -10.7%; in [1] (setting [7]) it was -11.2%; in test [1] (setting [8]), -35.1%; in test [1] (setting [9]) it was 13.9%.
For the molecule `NCCC(O)(P(=O)(O)O)P(=O)(O)O`, the Potency result in the test with HeLa, with Hek293T, in the test on JEG-3, in the test with OV90, in the test with PA-1 and in the test with SKOV3 was “inactive” each time. Moreover, the Potency entry with Tov-21-G, in the test on Tov112D and with astro was “inactive” throughout. For the same molecule, the activity, negative = cell killing in [1] (setting [6]) is -6.03%; in test [1] (setting [7]), -13.5%; in test [1] (setting [8]) it was -19.5%; in test [1] (setting [9]), -12.2%.
Turning to `O=C(O)CCCCC(=O)O`, the Potency entry with HeLa, in the test with Hek293T, in the test with JEG-3, with OV90, in the test on PA-1 and in the test with SKOV3 was “inactive” each time. The Potency entry in the test with Tov-21-G, in the test with Tov112D and in the test with astro was “inactive” throughout. Also, the activity, negative = cell killing is 11.6% in test [1] (setting [6]), -7.89% in [1] (setting [7]), -0.455% in test [1] (setting [8]) and 0.572% in test [1] (setting [9]).
As to `COc1cc(/C=C/C(=O)O[C@H]2CC[C@]34C[C@]35CC[C@]3(C)[C@@H]([C@H](C)CCC=C(C)C)CC[C@@]3(C)[C@@H]5CC[C@H]4C2(C)C)ccc1O`, the Potency result in the test on HeLa, in the test on Hek293T, in the test on JEG-3, with OV90, in the test on PA-1 and in the test on SKOV3 was “inactive” in each case. Also, the Potency result with Tov-21-G and in the test with Tov112D was “inactive” in each case. For the same molecule, the activity, negative = cell killing in test [1] (setting [6]) is -21.5%; in test [1] (setting [7]), -21.3%; in test [1] (setting [8]) it was -29.3%; in test [1] (setting [9]) it was -22.4%. For the same molecule, the Potency in the test with astro was 17.8 µM (active).
As for `CN1CCC[C@@H]1c1cccnc1`, the Potency entry in the test on HeLa, with Hek293T, with JEG-3, in the test with OV90, in the test with PA-1 and in the test on SKOV3 was “inactive” each time. Besides, the Potency result in the test on Tov-21-G and with Tov112D was “inactive” throughout. Further, the activity, negative = cell killing in test [1] (setting [6]) is -7.48%; in [1] (setting [7]), -12.9%; in [1] (setting [8]) it was -29.1%; in test [1] (setting [9]) it was -0.391%.
As for `CN=C(NC#N)Nc1ccc(C2=NNC(=O)CC2C)cc1` (stereo not drawn), the Potency entry in the test on HeLa, with Hek293T, in the test on JEG-3, in the test with OV90, in the test on PA-1 and in the test with SKOV3 was “inactive” each time. Moreover, the Potency result with Tov-21-G, with Tov112D and with astro was “inactive” in each case. Further, the activity, negative = cell killing is -9.56% in [1] (setting [6]), 17.5% in test [1] (setting [7]), -26.1% in [1] (setting [8]) and -22.3% in test [1] (setting [9]).
Consider `C[C@H](CCC(=O)O)[C@H]1CC[C@H]2[C@@H]3C(=O)C[C@@H]4CC(=O)CC[C@]4(C)[C@H]3CC(=O)[C@]12C`, for which the Potency entry in the test on HeLa, in the test with Hek293T, in the test with JEG-3, in the test on OV90, in the test on PA-1 and in the test on SKOV3 was “inactive” in each case. Further, the Potency result in the test with Tov-21-G and in the test with Tov112D was “inactive” throughout. Moreover, the activity, negative = cell killing is -0.788% in [1] (setting [6]), -14.6% in [1] (setting [7]), -2.78% in [1] (setting [8]) and 3.71% in test [1] (setting [9]).
